Results filed as inconclusive are left out. Calls of active or inactive are those of the source. How the source made its calls: active means hit-call score of the fitted dose curve at least 0.9, where 1 is the maximum; inconclusive means response in the unintended direction; inactive means score below 0.9.
Key:
[1] = target: human Phosphodiesterase 4A1 (PDE4A1), PDE4A (gene 5141) (UniProt P27815); assay: NVS_ENZ_hPDE4A1: NovaScreen (NVS) Enzymatic Assay for human Phosphodiesterase 4A1 (PDE4A1) (AID 2283191)
Chain of human Phosphodiesterase 4A1 (PDE4A1), PDE4A (gene 5141) (P27815 whole entry, looked up): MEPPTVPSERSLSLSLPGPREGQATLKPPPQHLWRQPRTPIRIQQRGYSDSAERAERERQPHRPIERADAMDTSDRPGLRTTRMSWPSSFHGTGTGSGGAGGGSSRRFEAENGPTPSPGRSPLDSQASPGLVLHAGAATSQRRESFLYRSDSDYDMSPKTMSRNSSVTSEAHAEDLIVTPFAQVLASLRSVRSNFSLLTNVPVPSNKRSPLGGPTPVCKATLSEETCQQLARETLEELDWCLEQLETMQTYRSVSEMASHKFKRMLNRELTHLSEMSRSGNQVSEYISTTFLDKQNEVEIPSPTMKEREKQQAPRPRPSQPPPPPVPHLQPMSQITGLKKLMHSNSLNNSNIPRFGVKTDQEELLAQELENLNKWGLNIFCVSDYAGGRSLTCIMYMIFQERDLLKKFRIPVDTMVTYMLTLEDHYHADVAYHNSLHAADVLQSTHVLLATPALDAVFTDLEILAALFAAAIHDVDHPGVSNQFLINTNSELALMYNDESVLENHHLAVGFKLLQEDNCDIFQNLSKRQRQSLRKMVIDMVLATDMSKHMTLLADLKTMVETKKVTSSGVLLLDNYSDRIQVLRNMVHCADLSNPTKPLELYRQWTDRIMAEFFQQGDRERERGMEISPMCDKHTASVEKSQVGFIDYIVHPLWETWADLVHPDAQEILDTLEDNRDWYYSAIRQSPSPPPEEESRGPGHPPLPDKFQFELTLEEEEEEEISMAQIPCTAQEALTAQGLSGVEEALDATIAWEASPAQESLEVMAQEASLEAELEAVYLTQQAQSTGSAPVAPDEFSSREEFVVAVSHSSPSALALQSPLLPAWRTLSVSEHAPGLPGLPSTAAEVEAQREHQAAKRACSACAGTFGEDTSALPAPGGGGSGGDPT
In short: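 Cell-free recombinant human PDE4A1 with fluorescent substrate; product separated by electrophoretic mobility shift, 1 h. Screened at 25 uM, then up to 50 uM in concentration-response; loss of signal fitted against DMSO.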

[2] = target: cAMP-dependent protein kinase catalytic subunit alpha (Homo sapiens) (UniProt P17612); assay: NVS_ENZ_hPKA: NovaScreen (NVS) Enzymatic Assay for human Protein Kinase A (PKA) (AID 2283192)
In short: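 Recombinant human PKA with specific fluorescent substrate, product separated by electrophoretic mobility shift, read 1 h after dosing. Primary screen at 25 uM in duplicate; actives then run in concentration-response up to 50 uM, activity relative to DMSO.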

[3] = target: human Phosphodiesterase 5 (PDE5), PDE5A (gene 8654) (UniProt O76074); assay: NVS_ENZ_hPDE5: NovaScreen (NVS) Enzymatic Assay for human Phosphodiesterase 5 (PDE5) (AID 2283194)
In short: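 Recombinant human PDE5 with specific substrate, read 1 h after dosing by fluorescence with electrophoretic mobility-shift separation of substrate and product. Initial single-concentration duplicate screen at 25 uM, actives followed in concentration series; loss of activity versus DMSO.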

[4] = target: human Phosphodiesterase 10 (PDE10), PDE10A (gene 10846) (UniProt Q9Y233); assay: NVS_ENZ_hPDE10: NovaScreen (NVS) Enzymatic Assay for human Phosphodiesterase 10 (PDE10) (AID 2283195)
Chain of human Phosphodiesterase 10 (PDE10), PDE10A (gene 10846) (Q9Y233 whole entry, looked up): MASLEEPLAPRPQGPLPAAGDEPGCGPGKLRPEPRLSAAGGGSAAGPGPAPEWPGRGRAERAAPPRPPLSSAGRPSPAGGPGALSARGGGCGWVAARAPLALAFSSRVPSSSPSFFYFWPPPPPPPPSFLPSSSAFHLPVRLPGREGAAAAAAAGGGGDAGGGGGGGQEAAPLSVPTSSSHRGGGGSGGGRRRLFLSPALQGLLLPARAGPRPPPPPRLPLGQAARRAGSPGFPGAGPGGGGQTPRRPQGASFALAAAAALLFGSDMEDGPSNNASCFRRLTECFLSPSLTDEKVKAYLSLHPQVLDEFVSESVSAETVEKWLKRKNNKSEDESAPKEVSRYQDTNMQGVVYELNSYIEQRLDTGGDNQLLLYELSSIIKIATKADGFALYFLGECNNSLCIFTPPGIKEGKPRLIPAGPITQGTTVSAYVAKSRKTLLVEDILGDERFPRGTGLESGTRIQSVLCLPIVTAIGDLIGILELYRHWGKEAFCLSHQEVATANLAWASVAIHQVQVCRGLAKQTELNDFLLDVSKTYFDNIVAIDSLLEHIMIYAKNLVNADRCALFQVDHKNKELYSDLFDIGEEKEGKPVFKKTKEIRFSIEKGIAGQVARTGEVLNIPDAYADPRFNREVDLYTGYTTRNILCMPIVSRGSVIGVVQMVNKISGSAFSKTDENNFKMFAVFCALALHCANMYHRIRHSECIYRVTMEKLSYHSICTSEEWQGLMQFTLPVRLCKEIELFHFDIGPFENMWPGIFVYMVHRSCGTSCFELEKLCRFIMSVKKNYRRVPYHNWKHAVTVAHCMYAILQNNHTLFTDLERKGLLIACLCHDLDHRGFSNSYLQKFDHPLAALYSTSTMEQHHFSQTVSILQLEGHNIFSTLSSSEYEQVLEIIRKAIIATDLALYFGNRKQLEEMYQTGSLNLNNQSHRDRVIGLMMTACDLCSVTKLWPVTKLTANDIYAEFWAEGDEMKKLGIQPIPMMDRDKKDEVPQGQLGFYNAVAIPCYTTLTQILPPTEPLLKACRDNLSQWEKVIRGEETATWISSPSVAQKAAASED
In short: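 Fluorescence/mobility-shift readout of PDE10A enzyme activity, taken 1 h post-dosing. Primary screen in duplicate at 25 uM; actives (e.g. ≥30% inhibition) retested as singleton concentration-response, top concentration 50 uM.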

[5] = target: human Phosphoinositide 3-kinase alpha (PI3Ka), PIK3CA (gene 5290) (UniProt P42336); assay: NVS_ENZ_hPI3Ka: NovaScreen (NVS) Enzymatic Assay for human Phosphoinositide 3-kinase alpha (PI3Ka) (AID 2283196)
In short: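 Fluorescence/mobility-shift readout of substrate conversion by recombinant enzyme, 1 h post-dosing. Primary screen in duplicate at 25 uM; actives (e.g. ≥30% inhibition) retested in singleton concentration-response, top concentration 50 uM.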

PPP2CA (gene 5515) = PPP2CA (gene 5515) (UniProt P67775); assay: NVS_ENZ_hPPP2CA: NovaScreen (NVS) Enzymatic Assay for human Protein Phosphatase 2 Aatalytic subunit Alpha (PPP2CA) (AID 2283199)
Chain of PPP2CA (gene 5515) (P67775 whole entry, looked up): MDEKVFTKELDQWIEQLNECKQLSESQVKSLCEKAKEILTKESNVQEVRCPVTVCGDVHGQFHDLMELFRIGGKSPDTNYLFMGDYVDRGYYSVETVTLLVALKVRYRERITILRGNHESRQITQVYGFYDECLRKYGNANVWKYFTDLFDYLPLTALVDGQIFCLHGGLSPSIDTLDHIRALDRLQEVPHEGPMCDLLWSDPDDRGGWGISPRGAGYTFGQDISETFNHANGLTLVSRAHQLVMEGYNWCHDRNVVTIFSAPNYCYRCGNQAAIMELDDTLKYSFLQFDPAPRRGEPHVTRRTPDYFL
In short: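 Recombinant human PPP2CA with fluorescent substrate; product separated from substrate by electrophoretic mobility shift, read 1.33 h after dosing. Duplicate single-point at 25 uM, then singleton concentration-response up to 50 uM; loss of signal versus DMSO.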

[6] = target: human Protein Tyrosine Phosphatase Non-receptor Type 1 (PTPN1), PTPN1 (gene 5770) (UniProt P18031); assay: NVS_ENZ_hPTPN1: NovaScreen (NVS) Enzymatic Assay for human Protein Tyrosine Phosphatase Non-receptor Type 1 (PTPN1) (AID 2283201)
Chain of human Protein Tyrosine Phosphatase Non-receptor Type 1 (PTPN1), PTPN1 (gene 5770) (P18031 whole entry, looked up): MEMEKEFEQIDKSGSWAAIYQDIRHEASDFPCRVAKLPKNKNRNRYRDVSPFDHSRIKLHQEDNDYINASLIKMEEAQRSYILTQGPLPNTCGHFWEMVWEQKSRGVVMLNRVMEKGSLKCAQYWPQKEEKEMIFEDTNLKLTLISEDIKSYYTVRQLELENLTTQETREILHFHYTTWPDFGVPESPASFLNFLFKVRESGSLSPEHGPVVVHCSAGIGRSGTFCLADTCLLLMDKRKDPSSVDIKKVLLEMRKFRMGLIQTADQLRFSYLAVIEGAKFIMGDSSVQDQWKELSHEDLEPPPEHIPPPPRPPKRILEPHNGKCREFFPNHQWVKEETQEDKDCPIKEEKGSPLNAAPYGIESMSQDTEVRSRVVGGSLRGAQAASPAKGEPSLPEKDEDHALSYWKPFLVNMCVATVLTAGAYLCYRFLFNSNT
In short: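 Cell-free fluorogenic-substrate activity assay on recombinant enzyme, read 1.33 h after dosing by fluorescence and electrophoretic mobility shift; loss of signal vs DMSO baseline. Primary screen in duplicate at 25 uM, hits then run in concentration-response up to 50 uM.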

[7] = target: Tyrosine-protein phosphatase non-receptor type 11 (Homo sapiens) (UniProt Q06124); assay: NVS_ENZ_hPTPN11: NovaScreen (NVS) Enzymatic Assay for human Protein Tyrosine Phosphatase Non-receptor Type 11 (PTPN11) (AID 2283202)
Chain of Tyrosine-protein phosphatase non-receptor type 11 (Homo sapiens) (Q06124 whole entry, looked up): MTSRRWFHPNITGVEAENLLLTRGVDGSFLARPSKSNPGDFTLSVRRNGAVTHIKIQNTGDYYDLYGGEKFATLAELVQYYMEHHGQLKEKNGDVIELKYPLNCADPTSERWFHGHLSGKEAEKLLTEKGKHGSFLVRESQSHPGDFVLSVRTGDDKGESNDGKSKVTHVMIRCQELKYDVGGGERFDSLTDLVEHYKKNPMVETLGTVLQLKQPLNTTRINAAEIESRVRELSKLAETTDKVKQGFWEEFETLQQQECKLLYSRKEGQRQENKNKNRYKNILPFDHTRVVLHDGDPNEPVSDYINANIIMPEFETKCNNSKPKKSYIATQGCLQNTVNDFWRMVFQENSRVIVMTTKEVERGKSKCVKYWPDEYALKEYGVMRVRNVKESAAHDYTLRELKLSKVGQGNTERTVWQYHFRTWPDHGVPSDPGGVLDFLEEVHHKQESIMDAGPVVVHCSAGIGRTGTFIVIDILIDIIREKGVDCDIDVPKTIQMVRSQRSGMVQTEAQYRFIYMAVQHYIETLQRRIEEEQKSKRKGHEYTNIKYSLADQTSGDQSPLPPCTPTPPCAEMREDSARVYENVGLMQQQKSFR
In short: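 Recombinant human PTPN11 activity on a fluorescent substrate, with substrate/product separated by electrophoretic mobility shift; read 0.5 h after dosing, loss of signal vs DMSO. Duplicate 25 uM screen, then concentration-response up to 50 uM.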

[8] = target: human Protein Phosphatase, Mg2+/Mn2+ Dependent 1A (PPM1A), PPM1A (gene 5494) (UniProt P35813); assay: NVS_ENZ_hPPM1A: NovaScreen (NVS) Enzymatic Assay for human Protein Phosphatase, Mg2+/Mn2+ Dependent 1A (PPM1A) (AID 2283198)
Chain of human Protein Phosphatase, Mg2+/Mn2+ Dependent 1A (PPM1A), PPM1A (gene 5494) (P35813 whole entry, looked up): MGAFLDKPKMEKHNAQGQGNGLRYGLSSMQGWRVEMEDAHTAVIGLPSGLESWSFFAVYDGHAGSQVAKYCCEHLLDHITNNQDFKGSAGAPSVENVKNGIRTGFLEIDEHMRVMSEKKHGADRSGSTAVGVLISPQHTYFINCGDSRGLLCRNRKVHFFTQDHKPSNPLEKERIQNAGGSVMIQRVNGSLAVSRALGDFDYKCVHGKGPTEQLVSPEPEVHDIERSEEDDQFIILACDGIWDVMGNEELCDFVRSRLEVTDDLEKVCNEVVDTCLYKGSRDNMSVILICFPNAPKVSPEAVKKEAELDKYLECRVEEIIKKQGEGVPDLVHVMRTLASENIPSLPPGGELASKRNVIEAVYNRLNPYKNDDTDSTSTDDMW
In short: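 Cell-free recombinant PPM1A phosphatase assay with fluorescent substrate, read 1 h after dosing by electrophoretic mobility shift. Chemicals screened in duplicate at 25 uM, then in concentration-response up to 50 uM; loss of activity versus DMSO.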

[9] = target: Serine/threonine-protein phosphatase PP1-alpha catalytic subunit (Homo sapiens) (UniProt P62136); assay: NVS_ENZ_hPPP1CA: NovaScreen (NVS) Enzymatic Assay for human Protein Phosphatase 1 Aatalytic subunit Alpha (PPP1CA) (AID 2283200)
Chain of Serine/threonine-protein phosphatase PP1-alpha catalytic subunit (Homo sapiens) (P62136 whole entry, looked up): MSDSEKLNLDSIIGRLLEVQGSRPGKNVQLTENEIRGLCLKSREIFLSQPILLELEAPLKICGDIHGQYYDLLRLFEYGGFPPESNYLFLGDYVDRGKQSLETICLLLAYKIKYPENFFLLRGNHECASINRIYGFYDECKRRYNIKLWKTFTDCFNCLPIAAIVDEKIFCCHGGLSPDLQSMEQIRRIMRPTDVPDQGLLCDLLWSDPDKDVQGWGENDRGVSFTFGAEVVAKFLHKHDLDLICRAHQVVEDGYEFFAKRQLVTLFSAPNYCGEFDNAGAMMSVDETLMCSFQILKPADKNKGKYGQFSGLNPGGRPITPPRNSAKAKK
In short: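 Recombinant enzyme activity read by fluorescence with electrophoretic mobility shift separating substrate from product, 1.33 h after dosing; loss of signal vs DMSO baseline. Primary screen in duplicate at 25 uM; actives retested in concentration-response up to 50 uM.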

Q: `CCNS(=O)(=O)C(F)(F)C(F)(F)C(F)(F)C(F)(F)C(F)(F)C(F)(F)C(F)(F)C(F)(F)F` was tested. Which outcome [1] did it give?
A: inactive

Q: What about the outcome [2] of the same compound?
A: inactive

Q: What about the outcome [3] of the same compound?
A: inactive

Q: What about the outcome [4] of the same compound?
A: inactive

Q: What about the outcome [5] of the same compound?
A: inactive

Q: What about the outcome (PPP2CA (gene 5515)) of the same compound?
A: inactive

Q: What about the outcome [6] of the same compound?
A: inactive

Q: What about the outcome [7] of the same compound?
A: inactive

Q: How did the outcome [8] turn out when `Cc1ccc(N=C=O)cc1N=C=O` was run?
A: inactive

Q: What about the outcome [9] of the same compound?
A: inactive

Q: How did the outcome (PPP2CA (gene 5515)) turn out when `CC(C)(OOC(C)(C)c1ccccc1)c1ccccc1` was run?
A: inactive

Q: Which AC50 [3] does the source give for `C[C@]12C=CC3=C4CCC(=O)C=C4CC[C@H]3[C@@H]1CC[C@@H]2O` here?
A: 25 µM (active)

Q: Which outcome [1] does the source give for `CS(=O)(=O)NC(=O)c1cc(Oc2ccc(C(F)(F)F)cc2Cl)ccc1[N+](=O)[O-]` here?
A: inactive

Q: Which outcome [1] does the source give for `CC(C)(C)OOC(C)(C)CCC(C)(C)OOC(C)(C)C` here?
A: inactive

Q: How did the outcome [3] turn out when `CCCCC(CC)COC(=O)c1ccc(C(=O)OCC(CC)CCCC)c(C(=O)OCC(CC)CCCC)c1` (configuration not stated) was run?
A: inactive

Q: How did the outcome (PPP2CA (gene 5515)) turn out when `Clc1ccc(Cl)c(Cl)c1` was run?
A: inactive

Q: Which outcome [8] does the source give for `CCCCOC(=O)c1ccccc1C(=O)OCc1ccccc1` here?
A: inactive

Q: Which outcome [9] does the source give for `N#CC(Br)(Br)C(N)=O` here?
A: inactive

Q: `CCN(CC)N=O` was tested. Which outcome [2] did it give?
A: inactive

Q: What about the outcome [3] of the same compound?
A: inactive

Q: What about the outcome (PPP2CA (gene 5515)) of the same compound?
A: inactive

Q: What about the outcome [6] of the same compound?
A: inactive

Q: What about the outcome [7] of the same compound?
A: inactive

Q: With `O=C(Oc1ccc(Br)cc1)N1CCN2CCC1CC2` as the compound, how does the outcome [1] read?
A: inactive

Q: And the outcome [4]?
A: inactive

Q: What does the source list for `CN(C)c1ccc(C(=O)c2ccc(N(C)C)cc2)cc1`?
A: outcome [1]: inactive; AC50 [3]: 29.1 µM (active)

Q: What does the source list for `CCC12COCN1COC2`?
A: outcome [8]: inactive; outcome (PPP2CA (gene 5515)): inactive

Q: Which AC50 [3] does the source give for `Nc1ccc(Cl)cc1N` here?
A: 12.6 µM (active)

Q: Which outcome [3] does the source give for `c1ccc(C2CO2)cc1` (configuration not stated) here?
A: inactive

Q: Which AC50 [2] does the source give for `Oc1ccc2ccc3cccc4ccc1c2c34` here?
A: 6.65 µM (active)

Q: `CCCSC(=O)N(CCC)CCC` was tested. Which outcome [3] did it give?
A: inactive

Q: With `CCOc1cccc(C2(N3CCN(c4ccccc4)CC3)CCC(C)CC2)c1` (configuration not stated) as the compound, how does the outcome [2] read?
A: inactive

Q: And the outcome [8]?
A: inactive

Q: How did the outcome (PPP2CA (gene 5515)) turn out when `Nc1ccc([N+](=O)[O-])cc1` was run?
A: inactive

Q: And the outcome [9]?
A: inactive

— PubChem BioAssay (EPA / NIEHS)
